According to PubChem BioAssay (Tox21):
Inconclusive results are not listed. A structure can be active in one record and inactive in another. Activity calls are given as the source filed them. Unless noted, calls come from the whole dose curve.

What was measured:
[1] = Nuclear factor erythroid 2-related factor 2/antioxidant responsive element (Nrf2/ARE) small molecule agonists: qHTS cell viability counter screen in human keratinocytes (AID 1919968; active = well fitted curve in the direction sought with a large enough effect in the repeat runs; an effect the other way counts as inactive or inconclusive; note: nearly all actives have a fitted effect of over 55% in size; note: potency is the fitted concentration of half-maximal effect); conditions: KeratinoSens HaCaT ARE cells viability, CellTiter-Fluor, 24 h; series mostly up to 92.4 µM
Outline: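 Viability counter-screen: KeratinoSens reporter cells, DMSO-delivered compounds, 23 h at 37 C, CellTiter-Fluor fluorescence.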

[2] = Nuclear factor erythroid 2-related factor 2/antioxidant responsive element (Nrf2/ARE) small molecule agonists: luciferase reporter gene qHTS assay in human keratinocytes (AID 1919969); conditions: KeratinoSens HaCaT ARE-luciferase, luminescence, 24 h; series mostly up to 92.4 µM; note: nearly all actives have a fitted effect of over 35% in size
[3] = target: Gonadotropin-releasing hormone receptor (Homo sapiens) (UniProt P30968); assay: Human gonadotropin-releasing hormone receptor (GnRHR) small molecule agonists, calcium flux assay in GnRHR-HEK293 cells (AID 1920063); conditions: calcium flux fluorescence, agonist mode; series mostly up to 57.6 µM; note: nearly all actives have a fitted effect of over 35% in size
Sequence of Gonadotropin-releasing hormone receptor (Homo sapiens) (P30968 whole entry, looked up): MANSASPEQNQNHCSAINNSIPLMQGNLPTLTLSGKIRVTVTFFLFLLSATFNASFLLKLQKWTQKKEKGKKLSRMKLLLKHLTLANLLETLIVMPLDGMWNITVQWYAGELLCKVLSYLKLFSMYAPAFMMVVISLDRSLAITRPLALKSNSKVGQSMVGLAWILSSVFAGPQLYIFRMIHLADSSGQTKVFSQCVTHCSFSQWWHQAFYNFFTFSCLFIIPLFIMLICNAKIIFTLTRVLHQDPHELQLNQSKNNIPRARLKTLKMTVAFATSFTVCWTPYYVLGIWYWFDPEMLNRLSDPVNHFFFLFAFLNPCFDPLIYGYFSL
Outline: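 Tox21-format agonist screen using human GnRHR-expressing HEK293 cells and a fluorescent calcium dye; kinetic 3-min fluorescence reading after compound addition, 15-point concentration series run in triplicate.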

[4] = target: KiSS-1 receptor (Homo sapiens) (UniProt Q969F8); assay: Human kisspeptin (KISS1R) small molecule agonists, calcium flux assay in KISS1R-HEK293 cells (AID 1920064; active = well fitted curve in the direction sought with a large enough effect in the repeat runs; an effect the other way counts as inactive or inconclusive); conditions: KISS1R-HEK293, calcium flux fluorescence, agonist; series mostly up to 76.8 µM
Sequence of KiSS-1 receptor (Homo sapiens) (Q969F8 whole entry, looked up): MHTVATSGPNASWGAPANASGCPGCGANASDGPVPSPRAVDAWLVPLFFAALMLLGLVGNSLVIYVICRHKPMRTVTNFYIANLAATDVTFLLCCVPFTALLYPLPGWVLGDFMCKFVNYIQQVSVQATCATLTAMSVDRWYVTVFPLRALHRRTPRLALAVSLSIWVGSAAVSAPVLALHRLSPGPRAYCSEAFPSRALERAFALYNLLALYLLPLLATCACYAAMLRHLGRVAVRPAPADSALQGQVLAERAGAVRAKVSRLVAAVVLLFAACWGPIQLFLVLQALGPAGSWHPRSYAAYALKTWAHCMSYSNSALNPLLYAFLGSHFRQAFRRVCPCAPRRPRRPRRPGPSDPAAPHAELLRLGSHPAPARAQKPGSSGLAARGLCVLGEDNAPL
Outline: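 Intracellular calcium mobilization in KISS1R-HEK293 cells was recorded by fluorescence (Ex/Em 480/540) for 3 min following compound addition to cells pre-loaded 1 h with calcium dye.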

[5] = G protein-coupled receptor (GPCR) small molecule agonists, calcium flux assay: HEK293 wild type cell line counter screen (AID 1920065); conditions: HEK293 WT calcium flux, fluorescence, agonist mode; series mostly up to 57.6 µM
Outline: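 In this agonist-mode screen, ATP is the positive control and DMSO the vehicle. Cells grow 18 h before a 1 h dye incubation at 37 C; signal is taken at Ex/Em 480/540 over 3 min.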

[6] = p53 small molecule agonists, cell-based qHTS assay with human liver microsomes (AID 1963577); conditions: HCT-116 p53RE-bla with human liver microsomes, ratio, 16 h; series mostly up to 66 µM
Outline: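 Fluorescence of the beta-lactamase reporter in p53RE-bla cells, detected with LiveBLAzer substrate (2 h, room temperature, dark), served as the read-out after 16 h compound exposure at 37 C with human liver microsomes and NADPH, each 0.5 mg/mL final.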

[7] = p53 small molecule agonists, cell-based qHTS assay with rat liver microsomes (AID 1963578); conditions: HCT-116 p53RE-bla, beta-lactamase ratio, 16 h; series mostly up to 66 µM
Outline: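 Cells carrying a p53 response element–beta-lactamase reporter were plated and rested 5 h, then dosed with compound in DMSO plus rat liver microsomes and NADPH, each at 0.5 mg/mL final. After 16 h at 37 C, LiveBLAzer substrate was added for 2 h.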

[8] = p53 small molecule agonists, cell-based qHTS assay with human liver microsomes: qHTS cell viability counter screen (AID 1963579); conditions: p53RE-bla HCT-116 viability, ATP luminescence, 16 h, HLM; series mostly up to 66 µM; note: nearly all actives have a fitted effect of over 45% in size
Outline: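 Cytotoxicity counter screen: p53RE-bla, 4,000 cells/well; 5 h settle, 37 C/5% CO2; cpd + HLM 0.5 mg/mL + NADPH 0.5 mg/mL (final); 16 h, 37 C; CellTiter-Glo, 30 min RT, luminescence.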

[9] = p53 small molecule agonists, cell-based qHTS assay with rat liver microsomes: qHTS cell viability counter screen (AID 1963580); conditions: p53RE-bla HCT-116 + rat microsomes, ATP viability, 16 h; series mostly up to 66 µM; note: nearly all actives have a fitted effect of over 45% in size; note: potency is the fitted concentration of half-maximal effect
Outline: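 Intracellular ATP, by CellTiter-Glo luminescence, defines viability. HCT-116 p53RE-bla cells, 4,000 per well, were compound-treated in the presence of rat liver microsomes and NADPH for 16 h at 37 C.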

[10] = p53 small molecule agonists, cell-based qHTS assay: qHTS cell viability counter screen (AID 1963581); conditions: p53RE-bla HCT-116 viability, ATP luminescence, 16 h; series mostly up to 66 µM; note: nearly all actives have a fitted effect of over 45% in size
Outline: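 Compounds are pinned onto HCT-116 p53RE-bla cells and left 16 h at 37 C. Following the reporter FRET read, ATP is quantified by CellTiter-Glo luminescence after 30 min at room temperature.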

[11] = p53 small molecule agonists, cell-based qHTS assay (AID 1963582; active = well fitted activation curve with a large enough effect in the signal ratio in the repeat runs, not every such curve was filed as active; the % refers to the signal ratio); conditions: HCT-116 p53RE-bla reporter, beta-lactamase FRET ratio, 16 h; series mostly up to 66 µM
Outline: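 Agonist activity was scored from beta-lactamase FRET fluorescence in p53RE-bla cells treated 16 h at 37 C with compounds in DMSO, substrate incubation being 2 h at room temperature.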

[12] = target: 5-hydroxytryptamine receptor 2A (Homo sapiens) (UniProt P28223); assay: 5-hydroxytryptamine receptor 2A (HTR2A) small molecule antagonists, cell-based qHTS assay (AID 1963586); conditions: HTR2A-CHO cells, DOI-induced calcium flux, fluorescence; series mostly up to 61.5 µM; note: nearly all actives have a fitted effect of over 45% in size
Sequence of 5-hydroxytryptamine receptor 2A (Homo sapiens) (P28223 whole entry, looked up): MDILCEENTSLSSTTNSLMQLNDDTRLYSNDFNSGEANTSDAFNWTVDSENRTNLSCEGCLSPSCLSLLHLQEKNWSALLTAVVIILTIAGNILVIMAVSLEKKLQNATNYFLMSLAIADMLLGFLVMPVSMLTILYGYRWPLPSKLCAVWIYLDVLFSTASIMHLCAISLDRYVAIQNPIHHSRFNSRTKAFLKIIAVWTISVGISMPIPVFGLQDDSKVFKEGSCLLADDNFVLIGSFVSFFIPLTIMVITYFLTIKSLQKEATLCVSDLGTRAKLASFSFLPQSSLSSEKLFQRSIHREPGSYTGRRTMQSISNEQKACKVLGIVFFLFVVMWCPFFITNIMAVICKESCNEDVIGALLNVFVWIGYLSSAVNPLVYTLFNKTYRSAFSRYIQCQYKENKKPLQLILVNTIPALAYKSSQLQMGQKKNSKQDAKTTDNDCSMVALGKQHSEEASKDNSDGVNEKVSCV
Outline: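 Antagonist-mode intracellular calcium assay: DOI (4 nM) added after 5 min compound pre-incubation at room temperature to dye-loaded HTR2A-CHO cells. Fluorescence followed for 3 min, sampled every second.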

[13] = target: 5-hydroxytryptamine receptor 2A (Homo sapiens) (UniProt P28223); assay: 5-hydroxytryptamine receptor 2A (HTR2A) small molecule agonists, cell-based qHTS assay (AID 1963587); conditions: HTR2A-CHO cells, calcium flux fluorescence, agonist mode; series mostly up to 76.8 µM; note: nearly all actives have a fitted effect of over 30% in size
Outline: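 Kinetic calcium-flux fluorescence (2 min, 1 sec intervals) after compound addition in agonist mode. HTR2A-CHO cells were cultured 18 h, then dye-loaded 1 h at 37 C.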

[14] = target: Muscarinic acetylcholine receptor M1 (Homo sapiens) (UniProt P11229); assay: Cholinergic receptor muscarinic 1 (CHRM1) small molecule agonists, cell-based qHTS assay (AID 1963589); conditions: CHRM1-CHO cells, agonist mode, calcium flux fluorescence; series mostly up to 76.8 µM; note: nearly all actives have a fitted effect of over 35% in size
Sequence of Muscarinic acetylcholine receptor M1 (Homo sapiens) (P11229 whole entry, looked up): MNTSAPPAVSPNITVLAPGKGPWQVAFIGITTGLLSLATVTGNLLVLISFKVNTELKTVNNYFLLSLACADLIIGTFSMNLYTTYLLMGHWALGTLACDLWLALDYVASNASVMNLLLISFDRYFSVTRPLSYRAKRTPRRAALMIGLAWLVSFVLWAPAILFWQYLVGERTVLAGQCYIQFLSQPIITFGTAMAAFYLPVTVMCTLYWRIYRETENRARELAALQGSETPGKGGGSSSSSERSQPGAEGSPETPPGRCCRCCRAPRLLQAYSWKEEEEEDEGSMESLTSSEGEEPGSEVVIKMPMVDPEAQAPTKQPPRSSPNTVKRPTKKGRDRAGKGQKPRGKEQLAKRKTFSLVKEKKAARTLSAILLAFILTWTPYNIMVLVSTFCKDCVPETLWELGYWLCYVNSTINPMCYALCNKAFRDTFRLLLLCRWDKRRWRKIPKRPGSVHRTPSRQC
Outline: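 Stable CHRM1-CHO cells (human receptor) were incubated 18 h, dye-loaded for 1 h at 37 C and exposed to test compounds for agonist activity, with calcium-dependent fluorescence followed kinetically.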

[15] = cAMP Responsive Elements (CRE) small molecule agonists, cell-based qHTS assay (AID 1963590); conditions: CRE-bla HEK293T, beta-lactamase FRET ratio, 3 h; series mostly up to 92.4 µM
Outline: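 FRET-based beta-lactamase readout (LiveBLAzer B/G, 2 h RT) quantified CRE activation in HEK 293T CRE-bla cells after 3 h treatment with DMSO-dissolved compounds.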

[16] = cAMP Responsive Elements (CRE) small molecule antagonists, cell-based qHTS assay (AID 1963591; active = well fitted inhibition curve with a large enough effect in the signal ratio in the repeat runs, not every such curve was filed as active; the % refers to the signal ratio); conditions: CRE-bla HEK293T, beta-lactamase FRET ratio; series mostly up to 92.4 µM
Outline: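 qHTS in CRE-bla HEK 293T cells: compound in DMSO, then 0.25 uM NKH477 (final), 3 h at 37 °C/5% CO2; beta-lactamase FRET read-out after 2 h substrate incubation.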

[17] = target: D(2) dopamine receptor (Homo sapiens) (UniProt P14416); assay: Dopamine D2 receptor (DRD2) small molecule agonists, cell-based qHTS assay (AID 1963594); conditions: HEK293-DRD2 cAMP HTRF, agonist mode, 30 min; series mostly up to 92.4 µM; note: nearly all actives have a fitted effect of over 35% in size
Sequence of D(2) dopamine receptor (Homo sapiens) (P14416 whole entry, looked up): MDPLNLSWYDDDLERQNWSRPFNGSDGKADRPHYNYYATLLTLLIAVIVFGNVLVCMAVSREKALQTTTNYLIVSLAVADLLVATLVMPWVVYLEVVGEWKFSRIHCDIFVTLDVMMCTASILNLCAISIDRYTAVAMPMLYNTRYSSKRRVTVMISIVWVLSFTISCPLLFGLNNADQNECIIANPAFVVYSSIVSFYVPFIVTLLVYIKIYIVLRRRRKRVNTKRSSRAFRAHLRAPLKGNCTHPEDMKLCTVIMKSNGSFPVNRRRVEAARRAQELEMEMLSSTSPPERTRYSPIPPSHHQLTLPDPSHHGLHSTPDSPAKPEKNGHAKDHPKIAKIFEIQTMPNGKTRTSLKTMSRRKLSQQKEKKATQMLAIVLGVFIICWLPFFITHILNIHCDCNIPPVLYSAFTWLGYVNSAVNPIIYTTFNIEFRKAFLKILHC
Outline: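 cAMP accumulation in DRD2-HEK293 cells measured by HTRF after 1 h detection; compounds added 10 min before NKH477 (200nM […]) forskolin-analogue stimulation, 30 min at room temperature, with Ro20-1724 present at 0.1 mM final.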

[18] = target: D(2) dopamine receptor (Homo sapiens) (UniProt P14416); assay: Dopamine D2 receptor (DRD2) small molecule antagonists, cell-based qHTS assay (AID 1963595; active = well fitted inhibition curve with a large enough effect in the signal ratio in the repeat runs, with a control signal flat; the % refers to the signal ratio); conditions: HEK293-DRD2 cAMP HTRF antagonist mode; series mostly up to 92.4 µM
Outline: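 Human DRD2 antagonist qHTS measuring cAMP by HTRF. The cells are exposed to compound for 10 min, then to NKH477 (200 nM) and quinpirole (12 nM) for 30 min at RT, with Ro20-1724 (0.1 mM) present throughout.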

[19] = target: Muscarinic acetylcholine receptor M1 (Homo sapiens) (UniProt P11229); assay: Cholinergic receptor muscarinic 1 (CHRM1) small molecule antagonists, cell-based qHTS assay (AID 1963588); conditions: CHRM1-CHO antagonist mode, calcium flux fluorescence; series mostly up to 61.5 µM; note: nearly all actives have a fitted effect of over 40% in size
Outline: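 CHRM1-CHO calcium-flux assay, antagonist mode. Cells were seeded 18 h, dye-loaded 1 h at 37 C and given compound for 5 min at RT, then acetylcholine was added at 50nM. FDSS fluorescence was read 3 min; 15 concentrations, three runs.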

[20] = target: Beta-2 adrenergic receptor (Homo sapiens) (UniProt P07550); assay: Adrenergic beta2 receptor (ADRB2) small molecule antagonists, cell-based qHTS assay (AID 1963592); conditions: CHO-ADRB2 cells, isoproterenol-stimulated cAMP HTRF ratio, 0.5 h; series mostly up to 92.4 µM; note: nearly all actives have a fitted effect of over 50% in size
Sequence of Beta-2 adrenergic receptor (Homo sapiens) (P07550 whole entry, looked up): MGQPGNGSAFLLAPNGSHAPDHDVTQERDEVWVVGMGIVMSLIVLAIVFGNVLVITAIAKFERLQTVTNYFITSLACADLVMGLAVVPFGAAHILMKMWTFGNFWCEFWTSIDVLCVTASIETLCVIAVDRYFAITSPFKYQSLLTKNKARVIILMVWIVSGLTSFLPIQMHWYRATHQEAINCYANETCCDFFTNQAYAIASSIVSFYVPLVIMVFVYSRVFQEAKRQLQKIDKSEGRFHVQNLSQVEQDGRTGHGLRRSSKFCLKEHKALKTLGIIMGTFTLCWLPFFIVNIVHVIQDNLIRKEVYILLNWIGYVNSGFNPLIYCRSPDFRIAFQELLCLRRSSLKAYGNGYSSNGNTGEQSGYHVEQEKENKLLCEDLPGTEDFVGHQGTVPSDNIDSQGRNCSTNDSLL
Outline: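 Cells (CHO, stable ADRB2 overexpression) incubated 18-20hr at 37C; compounds added from DMSO; agonist mix (1nM isoproterenol, 100uM IBMX, 25uM Ro-20-1724) added; 0.5hr RT; d2-cAMP and anti-cAMP-cryptate added; 1hr RT; 665/615 nm read.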

Measured: Potency

CC(=O)N(O)CCCCCNC(=O)CCC(=O)N(O)CCCCCNC(=O)CCC(=O)N(O)CCCCCN
not listed: [19] | [20]
inactive: all other assays above

CC(C)[C@@H]1CC[C@@H](C)CC1=O
not listed: [14] | [15]
inactive: all other assays above

CCOC(=O)O[C@]1(C(=O)OCCl)CC[C@H]2[C@@H]3CCC4=CC(=O)C=C[C@]4(C)[C@H]3[C@@H](O)C[C@@]21C
not listed: [16] | [19]
inactive: all other assays above

CC1(C)C(O)C(C)(C)C1O (stereo unspecified)
not listed: [19] | [20]
inactive: all other assays above

O=C(NCN1CCOCC1)c1cnccn1
not listed: [17] | [19]
inactive: all other assays above

Cc1onc(-c2ccccc2)c1C(=O)Cl
not listed: [19]
inactive: all other assays above

CC(C)C(=O)O
not listed: [19]
inactive: all other assays above

COC(=O)c1ccc(C(=O)OC)cc1
2.47 µM (active) and inactive: [1]
18.5 µM (active) and inactive: [9]
not listed: [14]
inactive: all other assays above

NCCNCCN
not listed: [19]
inactive: all other assays above
